Bioassay records as filed in PubChem.
RORg inh: blocks mouse ROR gamma transcriptional activity. P51450. Drosophila S2 Gal4-RORgamma UAS-luciferase reporter, 20 h. Potency, µM (top dose mostly 53.6 µM), without a hit: at the highest dose activity change, negative = inhibition, most hits filed as inhibitors. actives 5.4% (n = 310,000). AID 2551; note: potency is the fitted concentration of half-maximal effect; nearly all actives have a fitted effect of over 60% in size
Target sequence (P51450 whole entry, looked up, the tested form may be a part): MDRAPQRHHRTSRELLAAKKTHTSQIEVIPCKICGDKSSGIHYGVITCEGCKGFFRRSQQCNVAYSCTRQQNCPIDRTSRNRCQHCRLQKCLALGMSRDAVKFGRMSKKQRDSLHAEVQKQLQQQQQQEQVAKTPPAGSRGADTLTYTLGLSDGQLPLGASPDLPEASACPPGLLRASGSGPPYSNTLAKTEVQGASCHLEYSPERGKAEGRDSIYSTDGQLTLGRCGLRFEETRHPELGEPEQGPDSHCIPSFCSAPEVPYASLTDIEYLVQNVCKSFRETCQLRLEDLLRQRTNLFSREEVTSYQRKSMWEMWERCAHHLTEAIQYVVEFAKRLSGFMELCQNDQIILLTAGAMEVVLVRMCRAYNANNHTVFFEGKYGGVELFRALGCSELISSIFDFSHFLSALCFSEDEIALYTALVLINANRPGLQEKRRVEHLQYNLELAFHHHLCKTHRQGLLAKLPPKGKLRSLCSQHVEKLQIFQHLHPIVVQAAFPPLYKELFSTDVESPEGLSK
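Luminescence from a UAS-regulated Photinus luciferase reporter in stably transfected Drosophila Schneider cells is measured; decreased signal marks ROR gamma inhibition. Fusion expression is induced by 700 uM copper sulfate for 20 hr.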
IL-1B inflam inh: inflammasome signaling inhibition, IL-1 beta readout | THP-1 LPS/ATP IL-1B secretion, AlphaLISA, 16 h; stronger effect = lower value | activity change, % at 57.5 µM | actives 4.7% (n = 360,000) | AID 743279; in the data active = activity change below about -50%; inconclusive = mostly about -30% to -49%
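Secreted IL-1B measured by AlphaLISA bead assay after 16 h compound exposure of THP-1 cells; compounds (final up to 57.5 uM) added 1 h before LPS (250 ng/mL) and ATP (1.25 mM) stimulation; lower signal means less secretion.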
DT40 TDP1 CPT: growth inhibition of DT40 Tdp1-/-;hTDP1 cells with camptothecin (screen for TDP1 inhibitors) | chicken DT40 Tdp1-/-;hTDP1 cells + 20 nM CPT, ATP luminescence, 48 h | Potency, µM (top dose mostly 46.2 µM), without a hit: at the highest dose activity change, negative = growth inhibition, actives largely listed as inhibitors | actives 12% (n = 420,000); note: potency is the fitted concentration of half-maximal effect; nearly all actives have a fitted effect of over 55% in size
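Chicken DT40 Tdp1-/- cells stably complemented with human TDP1 were seeded at 400 cells/well in medium containing 20 nM camptothecin, exposed to pin-transferred compounds, and grown at 37 °C for at least 48 hr. Viability was read as ATP luminescence.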
VP16 counter: counter-screen for ROR gamma inhibitors: Gal4-VP16 reporter | Drosophila S2 Gal4-VP16 UAS-luciferase, luminescence, 20 h | Potency, µM (highest dose often 53.6 µM), for the others: top-dose activity, negative = inhibition, hits mostly inhibitors | actives 3.5% (n = 310,000) | AID 2546;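 note: Gal4-VP16 expression switched on by copper sulfate through the metallothionein promoter; potency is the fitted concentration of half-maximal effect; nearly all actives have a fitted effect of over 50% in size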
LDHA inh: inhibitors of human lactate dehydrogenase A; P00338; purified LDHA, NADH/diaphorase-resazurin fluorescence; stronger effect = lower value; activity change, % (values are at about 110 or 230 µM); actives 0.15% (n = 480,000); AID 1347041; in the data active = activity change below about -30%; inconclusive = mostly about -25% to -30%;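 note: plate controls were DMSO wells for no effect and wells without enzyme for full effect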
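Resorufin fluorescence (ex540/em590), read at 0 and 20 min after diaphorase/resazurin addition, reports the NADH left after a 5 min room-temperature reaction of 2 nM human LDH5 with 0.06 mM NADH and 0.2 mM pyruvate.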
DT40 TDP1 no CPT: qHTS for Inhibitors of human tyrosyl-DNA phosphodiesterase 1 (TDP1): qHTS in cells in absence of CPT. DT40 Tdp1-/- hTDP1 cells, no CPT, ATP luminescence, 48 h. Potency, µM (titrated, usually from 46.2 µM), without a hit: at the highest dose activity change, negative = growth inhibition, usual class: inhibitors. actives 15% (n = 420,000). AID 686978, 2013; note: potency is the fitted concentration of half-maximal effect; nearly all actives have a fitted effect of over 55% in size
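A cellular qHTS used chicken DT40 cells lacking endogenous Tdp1 but carrying stably transfected human TDP1. Compounds were applied without camptothecin, and cell growth kinetics were judged by ATP-dependent luminescence after ≥48 hr.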
Starred values were filed as active, the others as inactive; ? = inconclusive; . = no result given; [ ] = remark or other dose. This is a sample that favours compounds with a hit; in the whole collection about 18% have one here. Unless noted, calls come from the whole dose curve; as a rule, active = well fitted curve in the direction sought with a large enough effect; inconclusive = small, poorly fitted or top-dose-only effect, or another doubt; inactive = no such curve, though single readings can be large; an effect the other way counts as inactive or inconclusive. Unless noted, % is set by controls: 0 for no effect and ±100 for the full control effect.

SMILES	RORg inh	IL-1B inflam inh	DT40 TDP1 CPT	VP16 counter	LDHA inh	DT40 TDP1 no CPT
Cc1cccc(-c2cccc(NC(=O)C3CCCN(C(=O)c4cccnc4)C3)c2)c1 (configuration not stated)	39%	-6	18µM*	3%	0	15µM*
O=C(NC(c1ccc(Cl)cc1)c1cnccn1)C1CCN(CCOc2ccc(F)cc2)CC1 (configuration not stated)	.	?	?	.	-11	18µM*
O=C(c1cn(-c2ccccc2)nc1-c1cccs1)N1CCN(c2ccccn2)CC1	30%	4	?	2%	-5	21µM*
Fc1ccc(NC(=S)NCc2ccccc2)cc1	8.9µM*	-17	-21%	10µM*	-9	-2%
C=C(C)CSc1cc(C)nc2c(-c3ccccc3)c(C)nn12	11µM*	-6	?	?	-5	?
CC(C)N1CSC(=S)N(Cc2ccccc2)C1	-12%	-99*	4.1µM*	2%	-4	4.1µM*
CN1C[C@@H]2C(c3ccc(Cl)nc3)C3(c4ccccc4)CC2(C3)[C@H]1c1ccccc1 (some centres not stated)	6%	-11	21µM*	-4%	-2	16µM*
CC(=O)c1cc(-c2ccc(F)cc2)n(CCC(=O)NC2CCCCC2)c1C	.	.	?	.	-10	?
CCNC(=S)Nc1ccc(Cl)cc1	8.9µM*	16	-17%	-83%	-3	-34%
CN(C(=O)c1ccc(NC(=O)C2CCN(C(=O)OC(C)(C)C)CC2)cc1)C1CCC1	.	-2	18µM*	.	-1	18µM*
Cc1cccc(C)c1-n1nnnc1C1(Nc2ccccc2)CCCC1	.	.	.	.	4	.
CC(=O)c1ccc(OCCCOc2cccc3cccnc23)cc1	?	-70*	?	27%	-1	?
Cn1ccnc1SCC(=O)c1ccc([N+](=O)[O-])cc1	?	-15	18µM*	0%	-8	?
COc1ccc(CNC(=O)COC(=O)c2[nH]c(C)c(C(C)=O)c2C)cc1OC	.	25	-2%	.	-6	-15%
COC(=O)c1c(NC(=O)C2CCCCC2)sc(C(=O)N(C)C)c1C	.	.	.	.	-5	.
Cn1c(CC(=O)Nc2ccc(F)cc2)nnc1SCC(=O)c1ccc(C#N)cc1	.	.	.	.	0	.
Cc1cc2oc(C(=O)O)c(C)c2cc1C	.	.	.	.	4	.
CCOc1cc(N2CCOCC2)c(OCC)cc1NC(=O)COc1cccc(CC)c1	.	15	18µM*	.	8	8.2µM*
COc1ccc(C(=O)Nc2nc3ccccc3[nH]2)cc1	2.8µM*	-1	16µM*	6.3µM*	2	23µM*
CC(C)(C)NC(=O)/C(C#N)=C\c1ccc(OC(F)F)cc1	.	.	.	.	4	.
O=C(CSc1nnc(-c2ccc(Cl)cc2)n1Cc1ccco1)N1CCOC1=O	.	.	.	.	0	.
COc1cccc(Cn2c(=O)c(C)nc3cnc(N4CCNCC4)nc32)c1	-34%	.	7%	-9%	.	?
COc1ccccc1-c1cccc(-c2nc(C(=O)N3CCCCC3)cc3c2[C@H](CCO)N(S(=O)C(C)(C)C)C3)c1 (some centres not stated)	.	-9	21µM*	.	-1	18µM*
CC(=O)Nc1ccc(-c2ccnc3c2CC(C(=O)Nc2cccc(Oc4ccccc4)c2)O3)cc1 (configuration not stated)	.	?	?	.	-1	21µM*
O=C(c1cccc(Br)c1)N(Cc1cccc2[nH]ccc12)C1CC1	.	.	.	.	2	.
SMILES	RORg inh	IL-1B inflam inh	DT40 TDP1 CPT	VP16 counter	LDHA inh	DT40 TDP1 no CPT
COc1ccccc1OCc1n[nH]c(=S)n1Cc1ccccc1	16%	42	3%	-11%	-12	-2%
COc1nc2ccccc2nc1N1CCC(C(=O)NCc2ccc(F)cc2)CC1	.	.	.	.	-4	.
O=C(Nc1c(F)c(F)c(F)c(F)c1F)C12CC3CC(CC(C3)C1)C2	.	.	.	.	-6	.
Cc1nn(-c2ccc3nncn3n2)c2c1C(c1ccccc1Cl)CC(=O)N2 (configuration not stated)	.	.	.	.	-21	.
O=C(N/N=C/c1cn(-c2cccs2)nc1-c1ccccc1)c1ccccc1Br	5.6µM*	?	23µM*	6.3µM*	-2	23µM*
COc1ccc(NC(=O)c2cc(C)nc3ccccc23)cc1S(=O)(=O)Nc1ccccc1Cl	?	18	-14%	?	?	?
CCOc1ccccc1N(CC(=O)NCCSc1ccccn1)S(=O)(=O)c1ccc(C)cc1	15%	-28	?	12%	-1	21µM*
COc1ccc(N(CC(=O)NCC(C)C)S(=O)(=O)c2ccccc2)cc1	-3%	2	-17%	8%	-8	-14%
COc1ccc2nc(NC(=O)C(NS(=O)(=O)c3cccc4nsnc34)C(C)C)sc2c1 (configuration not stated)	?	44	-18%	11µM*	-9	?
CC(=O)c1cccc(NC(=O)c2cc(=O)c3ccccc3o2)c1	15%	16	-6%	6%	-13	?
CCN(CCNC(=O)C1CCN(S(=O)(=O)c2c(C)noc2C)CC1)c1ccccc1	0%	5	?	-1%	-5	23µM*
CCCCNC(=S)Nc1ccc(C(F)(F)F)cc1	4.5µM*	-94*	?	13µM*	-3	?
Cn1c(=O)c2[nH]c(CN3CCN(C(=O)c4ccco4)CC3)nc2n(C)c1=O	.	.	.	.	1	.
CS(=O)(=O)c1ccc2nc(NC(=O)CCS(=O)(=O)c3ccccc3)sc2c1	18µM*	-93*	5.2µM*	?	-12	5.2µM*
S=C(Nc1cccc(Cl)c1Cl)NC1CCN(Cc2ccccc2)CC1	-41%	-81*	21µM*	?	-8	?
COc1ccc(NC(=O)C[C@H]2C(=O)N(Cc3ccccc3)C[C@@H]2CSC)cc1	.	-18	?	.	2	?
O=C(c1ccccc1F)N1CCC2CC1c1cc(N3CCCCC3)ccc12 (configuration not stated)	.	37	?	.	-2	18µM*
CCCN1CCC(NC(=O)c2csc3c2CCC(C)C3)CC1 (configuration not stated)	.	.	.	.	13	.
CC(C)(C)NC(=O)N1CCN(c2ncccc2C(F)(F)F)CC1	10%	24	-6%	0%	-2	-18%
